Assay results published in PubChem BioAssay (NCI).
Compounds without any hit were thinned out: in the full panel of roughly 79,000, 15% have a hit. The source made the active and inactive calls. Rule as the data show it: active = growth inhibition above about 70%; inactive = the rest.

What was measured:
[1] = NCI Yeast Anticancer Drug Screen. Data for the mec2-1 strain (AID 157); conditions: S. cerevisiae mec2-1 strain, stronger effect = higher value
Summary of the method: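 Cells of the genetically defined mec2-1 yeast strain are incubated with test compound. Inhibition of growth is calculated against vehicle-treated controls.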

[2] = NCI Yeast Anticancer Drug Screen. Data for the rad14 strain (AID 159);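 also: 0% = growth of vehicle-treated control cultures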; conditions: S. cerevisiae rad14 strain growth inhibition, stronger effect = higher value
Summary of the method: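 Readout: yeast growth inhibition, referenced to vehicle-only cultures. Strain bears a defined alteration in DNA damage repair.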

[3] = NCI Yeast Anticancer Drug Screen. Data for the sgs1 mgt1 strain (AID 161);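 also: 0% = growth of cultures given vehicle only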; conditions: S. cerevisiae sgs1 mgt1 strain, stronger effect = higher value
Summary of the method: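 Genetically altered yeast, compound exposure, growth inhibition relative to vehicle.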

[4] = NCI Yeast Anticancer Drug Screen. Data for the CLN2oe strain (AID 163);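 also: 0% = growth of vehicle-only control cultures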; conditions: S. cerevisiae CLN2oe strain, stronger effect = higher value
Summary of the method: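 Strain altered in cell-cycle control, incubated with compound; growth compared to solvent-treated controls.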

[5] = NCI Yeast Anticancer Drug Screen. Data for the cln2 rad14 strain (AID 165);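 also: 0% = growth equal to vehicle treated cultures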; conditions: S. cerevisiae cln2 rad14 strain, stronger effect = higher value
Summary of the method: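 The screen exposed genetically defined yeast (cln2 rad14) to test compounds and scored growth inhibition relative to vehicle-treated controls.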

[6] = NCI Yeast Anticancer Drug Screen. Data for the bub3 strain (AID 167); conditions: S. cerevisiae bub3 mutant strain, stronger effect = higher value
Summary of the method: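 Part of a panel of yeast mutants defective in DNA damage repair or cell cycle regulation. Each strain is grown with compound, and inhibition is calculated relative to solvent-treated cultures.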

[7] = NCI Yeast Anticancer Drug Screen. Data for the wt2 strain (AID 169);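 also: 0% = growth of vehicle-treated yeast cultures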; conditions: S. cerevisiae wt2 strain growth inhibition, stronger effect = higher value
Summary of the method: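 Steps: yeast strain treated with compound; growth recorded; inhibition calculated relative to cultures given vehicle alone.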

[8] = NCI Yeast Anticancer Drug Screen. Data for the mlh1 strain (AID 171);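 also: 0% = growth of vehicle-treated control cultures of the same strain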; conditions: S. cerevisiae mlh1 strain growth inhibition, stronger effect = higher value
Summary of the method: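 Yeast screen: mutant strain plus compound, growth scored against vehicle control wells.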

[9] = NCI Yeast Anticancer Drug Screen. Data for the sgs1 strain (AID 173);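 also: 0% = growth of vehicle-only control cultures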; conditions: S. cerevisiae sgs1 mutant, stronger effect = higher value
Summary of the method: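 Inhibition of yeast growth served as the measure. The mutant strain was treated with each compound, and growth was normalised to cultures receiving vehicle alone.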

[10] = NCI Yeast Anticancer Drug Screen. Data for the mlh1 rad18 strain (AID 175); conditions: S. cerevisiae mlh1 rad18 strain growth inhibition, stronger effect = higher value
Summary of the method: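 Compound-treated yeast growth, normalised to vehicle controls. Strain bears defined DNA repair mutations.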

[11] = NCI Yeast Anticancer Drug Screen. Data for the rad18 strain (AID 177); conditions: S. cerevisiae rad18 mutant growth inhibition, stronger effect = higher value
Summary of the method: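 Inhibition values reflect reduced yeast growth compared with vehicle-treated controls, using a strain engineered with a DNA damage repair defect.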

[12] = NCI Yeast Anticancer Drug Screen. Data for the rad52 strain (AID 147);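 also: 0% = growth of vehicle-treated control cultures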; conditions: S. cerevisiae rad52 mutant growth inhibition, stronger effect = higher value
Summary of the method: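 Genetically altered yeast (DNA damage repair defect) treated with compound; inhibition calculated relative to vehicle.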

[13] = NCI Yeast Anticancer Drug Screen. Data for the wt1 strain (AID 149);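 also: 0% = growth of vehicle-treated wt1 cultures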; conditions: S. cerevisiae wt1 strain (SPY 50644) growth inhibition, stronger effect = higher value
Summary of the method: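 The wt1 strain was treated with compounds, and growth was compared with vehicle-treated cultures to give inhibition.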

[14] = NCI Yeast Anticancer Drug Screen. Data for the rad50EPP+ strain (AID 151);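 also: 0% = growth of vehicle-treated control cultures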; conditions: S. cerevisiae rad50 mutant strain, stronger effect = higher value
Summary of the method: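 Strain rad50EPP+; compound exposure; % growth inhibition vs vehicle.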

[15] = NCI Yeast Anticancer Drug Screen. Data for the mgt1 strain (AID 153); conditions: S. cerevisiae mgt1 mutant growth inhibition, stronger effect = higher value
Summary of the method: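 Read-out: yeast growth inhibition vs vehicle control. Strain mgt1, drawn from a panel altered in DNA damage repair or cell cycle control.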

[16] = NCI Yeast Anticancer Drug Screen. Data for the rad50 strain (AID 155);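 also: 0% = growth of vehicle-only cultures of the same strain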; conditions: S. cerevisiae rad50 strain growth inhibition, stronger effect = higher value
Summary of the method: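 Cells are treated with compound, grown, and their growth is then scored against vehicle-only cultures of the same repair-deficient yeast strain.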

[17] = at 5.0 µM (retest, dose inferred, filed as 0.5)
[18] = at 50.0 µM (retest, dose inferred, filed as 5.0)

Measured: growth inhibition

CC1(Cl)CC(C)(/C=C/Cl)C(Cl)CC1Cl (centres undefined)
inactive: [1]; [17] 9% | [1]; at 11.0 µM 6% | [1]; at 33.0 µM 20% | [1]; [18] 7% | [1]; at 50.0 µM 19.1% | [1]; at 100.0 µM 46% | [2]; at 1.2 µM 4% | [2]; at 3.7 µM 1% | [2]; at 11.0 µM 5% | [2]; at 33.0 µM 16% | [2]; at 100.0 µM 48% | [3]; [17] 1% | [3]; [18] -17% | [3]; at 50.0 µM 51% | [4]; at 1.2 µM 3% | [4]; at 3.7 µM 5% | [4]; at 11.0 µM 8% | [4]; at 33.0 µM 23% | [4]; at 100.0 µM 49% | [5]; [17] 40% | [5]; [18] -20% | [5]; at 50.0 µM 45% | [6]; at 1.2 µM 2% | [6]; at 3.7 µM 0% | [6]; [17] -3% | [6]; at 11.0 µM 2% | [6]; at 33.0 µM 12% | [6]; [18] -8% | [6]; at 50.0 µM 15.4% | [6]; at 100.0 µM 31% | [7]; at 1.2 µM 0% | [7]; at 3.7 µM 1% | [7]; at 11.0 µM 3% | [7]; at 33.0 µM 16% | [7]; at 100.0 µM 50% | [8]; at 1.2 µM 2% | [8]; at 3.7 µM 1% | [8]; at 11.0 µM 4% | [8]; at 33.0 µM 14% | [8]; at 100.0 µM 41% | [9]; at 1.2 µM 4% | [9]; at 3.7 µM 2% | [9]; at 11.0 µM 2% | [9]; at 33.0 µM 28% | [9]; at 100.0 µM 64% | [10]; [17] 8% | [10]; [18] -23% | [11]; at 1.2 µM 5% | [11]; at 3.7 µM 5% | [11]; at 11.0 µM 12% | [11]; at 33.0 µM 30% | [11]; at 100.0 µM 48%
active: [10]; at 50.0 µM 79.4%

CCCCN(CCCC)CC(C(C)=O)C(c1ccccc1)c1c(O)c2ccccc2oc1=O (centres undefined)
active: [16]; at 50.0 µM 71.3% | [3]; at 50.0 µM 84.2% | [5]; at 50.0 µM 81.5% | [6]; at 50.0 µM 74.5% | [10]; at 50.0 µM 76.8%
inactive: [12]; at 1.2 µM 2% | [12]; at 3.7 µM 3% | [12]; at 11.0 µM 2% | [12]; at 33.0 µM 3% | [12]; at 100.0 µM 2% | [13]; at 1.2 µM 0% | [13]; at 3.7 µM -1% | [13]; at 11.0 µM -1% | [13]; at 33.0 µM -3% | [13]; at 100.0 µM -4% | [14]; at 1.2 µM -7% | [14]; at 3.7 µM -5% | [14]; at 11.0 µM -6% | [14]; at 33.0 µM -8% | [14]; at 100.0 µM -3% | [15]; at 1.2 µM 1% | [15]; at 3.7 µM 2% | [15]; at 11.0 µM 3% | [15]; at 33.0 µM 0% | [15]; at 100.0 µM -1% | [16]; at 1.2 µM 2% | [16]; at 3.7 µM 2% | [16]; [17] 22% | [16]; at 11.0 µM 4% | [16]; at 33.0 µM 3% | [16]; [18] 22% | [16]; at 100.0 µM 1% | [1]; at 1.2 µM 3% | [1]; at 3.7 µM 2% | [1]; [17] 25% | [1]; at 11.0 µM -1% | [1]; at 33.0 µM -1% | [1]; [18] 25% | [1]; at 50.0 µM 69.6% | [1]; at 100.0 µM 5% | [2]; at 1.2 µM 5% | [2]; at 3.7 µM 3% | [2]; at 11.0 µM 2% | [2]; at 33.0 µM -2% | [2]; at 100.0 µM -24% | [3]; [17] 10% | [3]; [18] 10% | [4]; at 1.2 µM 1% | [4]; at 3.7 µM 6% | [4]; at 11.0 µM 5% | [4]; at 33.0 µM -2% | [4]; at 100.0 µM -3% | [5]; [17] 51% | [5]; [18] 51% | [6]; at 1.2 µM 4% | [6]; at 3.7 µM 2% | [6]; [17] 4% | [6]; at 11.0 µM 15% | [6]; at 33.0 µM 22% | [6]; [18] 4% | [6]; at 100.0 µM 6% | [7]; at 1.2 µM 0% | [7]; at 3.7 µM -1% | [7]; at 11.0 µM 0% | [7]; at 33.0 µM -1% | [7]; at 100.0 µM 4% | [8]; at 1.2 µM 0% | [8]; at 3.7 µM -2% | [8]; at 11.0 µM -2% | [8]; at 33.0 µM 1% | [8]; at 100.0 µM -28% | [9]; at 1.2 µM -4% | [9]; at 3.7 µM -6% | [9]; at 11.0 µM -7% | [9]; at 33.0 µM -4% | [9]; at 100.0 µM 9% | [10]; [17] 22% | [10]; [18] 22% | [11]; at 1.2 µM -3% | [11]; at 3.7 µM -9% | [11]; at 11.0 µM -10% | [11]; at 33.0 µM -12% | [11]; at 100.0 µM -8%

C[CH2][Sn]([CH2]C)([O]S(C)(=O)=O)[O]S(C)(=O)=O
inactive: [12]; at 1.2 µM -24% | [12]; at 3.7 µM -17% | [12]; at 11.0 µM -24% | [12]; at 33.0 µM -10% | [12]; at 100.0 µM 11% | [13]; at 1.2 µM -27% | [13]; at 3.7 µM -9% | [13]; at 11.0 µM -15% | [13]; at 33.0 µM -12% | [13]; at 100.0 µM -2% | [14]; at 1.2 µM -28% | [14]; at 3.7 µM -30% | [14]; at 11.0 µM -25% | [14]; at 33.0 µM -14% | [14]; at 100.0 µM -19% | [15]; at 1.2 µM 0% | [15]; at 3.7 µM 0% | [15]; at 11.0 µM -11% | [15]; at 33.0 µM -7% | [15]; at 100.0 µM 37% | [16]; at 1.2 µM -21% | [16]; at 3.7 µM -6% | [16]; [17] 18% | [16]; at 11.0 µM -15% | [16]; at 33.0 µM -20% | [16]; [18] 57% | [16]; at 100.0 µM 6% | [1]; at 1.2 µM -15% | [1]; at 3.7 µM -4% | [1]; [17] 13% | [1]; at 11.0 µM -9% | [1]; at 33.0 µM -4% | [1]; [18] 58% | [1]; at 100.0 µM 16% | [2]; at 1.2 µM -21% | [2]; at 3.7 µM -18% | [2]; at 11.0 µM -17% | [2]; at 33.0 µM -10% | [2]; at 100.0 µM -9% | [3]; [17] 14% | [3]; [18] 58% | [3]; at 50.0 µM 50% | [4]; at 1.2 µM -78% | [4]; at 3.7 µM -94% | [4]; at 11.0 µM -65% | [4]; at 33.0 µM -103% | [4]; at 100.0 µM -62% | [5]; [17] 6% | [5]; [18] 18% | [5]; at 50.0 µM 46.2% | [6]; at 1.2 µM -28% | [6]; at 3.7 µM -25% | [6]; [17] 36% | [6]; at 11.0 µM -17% | [6]; at 33.0 µM -27% | [6]; [18] 50% | [6]; at 50.0 µM 45.5% | [6]; at 100.0 µM 24% | [7]; at 1.2 µM -56% | [7]; at 3.7 µM -44% | [7]; at 11.0 µM -46% | [7]; at 33.0 µM 3% | [7]; at 100.0 µM 55% | [8]; at 1.2 µM -51% | [8]; at 3.7 µM -29% | [8]; at 11.0 µM -33% | [8]; at 33.0 µM -37% | [8]; at 100.0 µM 0% | [9]; at 1.2 µM -27% | [9]; at 3.7 µM -16% | [9]; at 11.0 µM -22% | [9]; at 33.0 µM -7% | [9]; at 100.0 µM 15% | [10]; [17] 33% | [10]; at 50.0 µM 56.6% | [11]; at 1.2 µM -28% | [11]; at 3.7 µM -19% | [11]; at 11.0 µM -13% | [11]; at 33.0 µM -15% | [11]; at 100.0 µM 25%
active: [16]; at 50.0 µM 76.2% | [1]; at 50.0 µM 85.3% | [10]; [18] 80%
